The source made the active and inactive calls.
Legend:
Albumin (Bos taurus) = Albumin (Bos taurus) (UniProt P02769); assay: bovine serum albumin binders on microarray, profiling panel, artefact control for SMM control protein annotation, biochemical, small-molecule microarray, Alexa647 label, 635/667 nm fluorescence (AID 1118); conditions: BSA-A647 binding, fluorescence 635 nm, higher = more signal;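 note: score merges 667 nm emission intensity and signal-to-noise per printed compound spot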
[1] = small-molecule microarray binders of probe aXIP, primary screen, biochemical, NeuroSMM set, 635/667 nm fluorescence (AID 1119); conditions: higher = more signal, called active from +8 up or from −8 down;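 note: probe is the protein aXip251-270 applied at 1 µg/mL to compound-printed slides; binding of probe to printed compounds measured as 667 nm fluorescence plus signal to noise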
[2] = small-molecule binders of probe aNOTCH3, primary screen, biochemical, small-molecule microarray, 635/667 nm fluorescence (AID 1120); conditions: higher = more signal;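 note: probe is a biotin-tagged antibody raised against NOTCH3 rather than NOTCH3 protein; score merges spot fluorescence near 667 nm with spot signal to noise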
[3] = small-molecule binders of probe aNOTCH2, primary screen, biochemical, small-molecule microarray, 635/667 nm fluorescence (AID 1121); conditions: higher = more signal;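 note: score merges feature fluorescence read at 667 nm with its signal to noise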
[4] = target: Carbonic anhydrase 2 (Homo sapiens) (UniProt P00918); assay: CAII small-molecule binders, profiling panel, biochemical, small-molecule microarray, Alexa647-labelled CAII (AID 1122); conditions: CAII-A647 binding fluorescence, higher = more signal
[5] = COS7 lysate on small-molecule microarray, probe aHis, 635 nm (AID 1123); conditions: COS7 cell lysate, fluorescence, higher = more signal;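 note: z-score combines 667nm fluorescence intensity with signal-to-noise per printed compound spot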
[6] = compound binding in COS7 lysate, probe aLAP1, primary screen, cell lysate, small-molecule microarray (AID 1124); conditions: probe aLAP1, fluorescence, higher = more signal;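 note: lysate comes from COS7 cells expressing LAP1 and is applied at 0.3 µg/mL; score merges spot fluorescence near 667 nm with signal-to-noise over triplicate slides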
Sam68 (KHDRBS1) = assay: Sam68 small-molecule binders, primary screen, biochemical, small-molecule microarray, 635 nm fluorescence (AID 1125); conditions: small-molecule microarray binding, higher = more signal;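 note: score merges 667 nm channel intensity with signal to noise over triplicate slides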
[7] = system: Chordin-like protein 2 (CHRDL2); assay: CHRDL2 small-molecule binders, primary screen, biochemical, small-molecule microarray, 635 nm fluorescence (AID 1126); conditions: small-molecule microarray binding, fluorescence 635 nm; higher = more signal;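 note: printed compound slides probed with Chrdl2 protein at 4 µg/mL for 1 h at 4 C; score merges 667 nm emission intensity with signal to noise over three replicate slides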
[8] = target: Concanavalin-A (Canavalia ensiformis) (UniProt P02866); assay: ConA small-molecule binders, primary screen, artefact control for SMM control protein annotation, biochemical, small-molecule microarray, Alexa647 label, 635 nm (AID 1127); conditions: ConA-A647 binding fluorescence, higher = more signal;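 note: z combines 667 nm emission intensity with signal-to-noise across three replicate slides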
Sequence of Concanavalin-A (Canavalia ensiformis) (P02866 whole entry, looked up): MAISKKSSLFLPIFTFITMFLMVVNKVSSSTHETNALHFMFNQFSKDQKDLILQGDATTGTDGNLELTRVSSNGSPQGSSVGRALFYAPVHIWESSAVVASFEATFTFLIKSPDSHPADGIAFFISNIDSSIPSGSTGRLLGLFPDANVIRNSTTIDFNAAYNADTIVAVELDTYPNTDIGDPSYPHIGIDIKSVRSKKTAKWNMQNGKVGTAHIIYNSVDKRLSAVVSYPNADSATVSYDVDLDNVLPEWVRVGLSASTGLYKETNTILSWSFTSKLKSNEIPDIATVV

[9] = anti-His antibody binders, primary screen, artefact control for SMM control protein annotation, biochemical, small-molecule microarray, 635 nm fluorescence (AID 1128); conditions: anti-His Alexa647 antibody binding, higher = more signal;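 note: score merges feature fluorescence with signal-to-noise for each printed compound spot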
[10] = system: Human papillomavirus type 1a E7 protein (residues 1-88); assay: HPV1a E7 small-molecule binders, primary screen, biochemical, small-molecule microarray, residues 1-88, 635 nm (AID 1129); conditions: small-molecule microarray binding, fluorescence 635 nm; higher = more signal
[11] = target: Focal adhesion kinase 1 (Homo sapiens) (UniProt Q05397); assay: small-molecule microarray binders of FAK, primary screen, biochemical, 635/667 nm fluorescence, BSA, DTT (AID 1130); conditions: PTK2 binding, 635 nm fluorescence, higher = more signal;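 note: composite of spot emission at 667 nm and signal to noise over triplicate slides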
Sequence of Focal adhesion kinase 1 (Homo sapiens) (Q05397 whole entry, looked up): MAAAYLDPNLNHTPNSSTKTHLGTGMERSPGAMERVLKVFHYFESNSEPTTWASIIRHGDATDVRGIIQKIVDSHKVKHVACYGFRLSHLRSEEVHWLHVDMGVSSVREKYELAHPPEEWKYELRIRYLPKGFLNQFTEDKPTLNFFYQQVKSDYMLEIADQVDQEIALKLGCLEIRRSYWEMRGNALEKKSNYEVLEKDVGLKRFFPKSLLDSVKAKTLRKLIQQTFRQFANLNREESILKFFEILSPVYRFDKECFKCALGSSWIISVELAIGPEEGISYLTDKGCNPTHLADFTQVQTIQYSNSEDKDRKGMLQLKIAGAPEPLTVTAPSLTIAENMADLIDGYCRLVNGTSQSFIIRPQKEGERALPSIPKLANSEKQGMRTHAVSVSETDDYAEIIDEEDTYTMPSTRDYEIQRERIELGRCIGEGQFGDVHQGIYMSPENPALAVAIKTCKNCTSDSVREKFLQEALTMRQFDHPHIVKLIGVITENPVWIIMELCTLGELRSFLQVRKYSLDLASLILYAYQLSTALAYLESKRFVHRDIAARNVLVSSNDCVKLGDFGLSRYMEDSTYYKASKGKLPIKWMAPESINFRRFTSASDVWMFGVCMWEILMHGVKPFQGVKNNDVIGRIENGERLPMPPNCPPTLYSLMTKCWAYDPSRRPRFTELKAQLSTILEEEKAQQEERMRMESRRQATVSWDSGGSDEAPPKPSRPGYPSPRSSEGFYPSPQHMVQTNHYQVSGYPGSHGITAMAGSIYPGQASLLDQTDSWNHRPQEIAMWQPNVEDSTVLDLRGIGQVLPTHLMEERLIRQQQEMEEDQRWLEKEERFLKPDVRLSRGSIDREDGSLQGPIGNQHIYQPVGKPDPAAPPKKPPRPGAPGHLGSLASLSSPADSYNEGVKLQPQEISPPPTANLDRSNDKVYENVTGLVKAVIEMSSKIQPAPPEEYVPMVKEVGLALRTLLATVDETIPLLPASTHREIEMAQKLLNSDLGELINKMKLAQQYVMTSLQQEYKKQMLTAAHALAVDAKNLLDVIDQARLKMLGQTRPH

[12] = system: Fibrinogen (Alexa647-labelled); assay: fibrinogen binders on compound microarrays, profiling panel, artefact control for SMM control-protein annotation, biochemical, small-molecule microarray, 635/667 nm fluorescence (AID 1131); conditions: fibrinogen-A647 binding fluorescence, higher = more signal;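 note: z-score merges 667 nm fluorescence with per-spot signal-to-noise over triplicate slides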
[13] = target: Follistatin (Homo sapiens) (UniProt P19883); assay: follistatin binders on small-molecule microarrays, primary screen, biochemical, small-molecule microarray, 635/667 nm fluorescence (AID 1132); conditions: FST binding, 635 nm fluorescence, higher = more signal
Sequence of Follistatin (Homo sapiens) (P19883 whole entry, looked up): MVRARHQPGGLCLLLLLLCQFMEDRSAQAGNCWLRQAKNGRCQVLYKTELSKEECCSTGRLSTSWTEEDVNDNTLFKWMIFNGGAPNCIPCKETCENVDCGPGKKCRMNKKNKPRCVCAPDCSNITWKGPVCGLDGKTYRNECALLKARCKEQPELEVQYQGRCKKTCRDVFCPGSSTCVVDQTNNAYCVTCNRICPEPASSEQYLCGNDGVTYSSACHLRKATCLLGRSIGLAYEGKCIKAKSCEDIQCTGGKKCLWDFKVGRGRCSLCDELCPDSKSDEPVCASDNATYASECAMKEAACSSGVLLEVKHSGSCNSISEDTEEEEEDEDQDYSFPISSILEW

[14] = target: Fibroblast growth factor 2 (Homo sapiens) (UniProt P09038); assay: FGF2 binders on small-molecule microarrays, primary screen, biochemical, small-molecule microarray, 635/667 nm fluorescence (AID 1133); conditions: small-molecule microarray binding, FGF2, fluorescence 635/667; higher = more signal
Sequence of Fibroblast growth factor 2 (Homo sapiens) (P09038 whole entry, looked up): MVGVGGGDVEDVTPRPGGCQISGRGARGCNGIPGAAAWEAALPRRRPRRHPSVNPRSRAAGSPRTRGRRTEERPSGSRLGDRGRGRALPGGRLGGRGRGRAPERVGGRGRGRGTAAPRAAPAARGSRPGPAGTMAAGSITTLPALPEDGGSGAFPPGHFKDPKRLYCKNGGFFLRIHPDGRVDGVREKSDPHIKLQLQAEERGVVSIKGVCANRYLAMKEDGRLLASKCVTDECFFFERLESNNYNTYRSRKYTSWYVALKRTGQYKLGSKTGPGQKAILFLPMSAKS

[15] = mitochondrial membrane potential change in A549 cells, profiling panel, cell-based, JC-1 fluorescence, basal, 24 h, 100 nL (AID 1138); conditions: higher = more signal;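 note: A549 lung adenocarcinoma cells under basal conditions with no added stimulus; test concentration not given here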
Lefty1 = Lefty1 binders on small-molecule microarrays, primary screen, biochemical, small-molecule microarray, 635/667 nm fluorescence (AID 1139); conditions: small-molecule microarray binding, fluorescence 635/667; higher = more signal
[16] = system: wheat germ agglutinin (Triticum aestivum), Alexa647-labelled; assay: wheat germ agglutinin binders on compound microarrays, profiling panel, artefact control for SMM control-protein annotation, biochemical, small-molecule microarray, 635/667 nm fluorescence (AID 1140); conditions: WGA-A647 binding, 635 nm fluorescence, higher = more signal;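 note: score merges 667 nm feature emission with signal to noise over triplicate slides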
[17] = target: Luciferin 4-monooxygenase (Photinus pyralis) (UniProt P08659); assay: firefly luciferase enzyme inhibitors, primary screen, biochemical, luminescence, purified enzyme, 2006 set (AID 1141); conditions: SteadyGlo luminescence, 30 min, higher = more signal, called active from +8 up or from −8 down;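 note: cell-free assay with purified firefly luciferase at 100 ng per well in PBS; test concentration not given here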
Sequence of Luciferin 4-monooxygenase (Photinus pyralis) (P08659 whole entry, looked up): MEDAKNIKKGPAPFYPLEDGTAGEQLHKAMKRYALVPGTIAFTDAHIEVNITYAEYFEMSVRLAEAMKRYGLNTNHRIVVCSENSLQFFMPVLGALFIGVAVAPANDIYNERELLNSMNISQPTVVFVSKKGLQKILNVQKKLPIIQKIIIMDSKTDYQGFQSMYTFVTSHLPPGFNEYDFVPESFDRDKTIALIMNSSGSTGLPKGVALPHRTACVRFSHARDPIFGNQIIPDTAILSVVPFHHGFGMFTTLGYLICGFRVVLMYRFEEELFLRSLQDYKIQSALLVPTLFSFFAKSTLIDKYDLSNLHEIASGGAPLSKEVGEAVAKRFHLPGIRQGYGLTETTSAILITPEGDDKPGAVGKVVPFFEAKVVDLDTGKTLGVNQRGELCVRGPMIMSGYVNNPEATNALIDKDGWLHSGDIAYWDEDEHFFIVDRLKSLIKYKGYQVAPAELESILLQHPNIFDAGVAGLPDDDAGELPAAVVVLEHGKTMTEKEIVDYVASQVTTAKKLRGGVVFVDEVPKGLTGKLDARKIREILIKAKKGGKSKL

Sequence of Albumin (Bos taurus) (P02769 whole entry, looked up): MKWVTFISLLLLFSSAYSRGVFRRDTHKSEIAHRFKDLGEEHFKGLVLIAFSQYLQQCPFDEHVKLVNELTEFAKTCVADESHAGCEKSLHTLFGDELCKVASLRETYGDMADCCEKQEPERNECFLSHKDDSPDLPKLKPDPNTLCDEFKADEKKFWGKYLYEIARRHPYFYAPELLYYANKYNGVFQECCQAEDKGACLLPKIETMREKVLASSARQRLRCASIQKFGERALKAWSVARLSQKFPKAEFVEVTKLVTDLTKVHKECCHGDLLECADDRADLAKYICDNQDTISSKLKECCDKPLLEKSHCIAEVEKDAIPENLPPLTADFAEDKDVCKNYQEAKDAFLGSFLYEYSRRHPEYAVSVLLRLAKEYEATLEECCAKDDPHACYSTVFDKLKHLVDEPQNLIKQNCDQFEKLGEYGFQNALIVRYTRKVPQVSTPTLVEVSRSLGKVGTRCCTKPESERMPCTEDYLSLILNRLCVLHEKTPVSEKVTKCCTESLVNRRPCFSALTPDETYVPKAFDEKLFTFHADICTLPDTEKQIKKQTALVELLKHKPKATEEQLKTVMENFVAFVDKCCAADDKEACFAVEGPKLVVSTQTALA

Structure (SMILES) | composite z-score (Albumin (Bos taurus)) | composite Z-score [1] | composite z-score [2] | composite z-score [3] | composite z-score [4] | composite z-score [5] | composite z-score [6] | composite z-score (Sam68 (KHDRBS1)) | composite z-score [7] | composite z-score [8] | composite z-score [9] | composite z-score [10] | composite z-score [11] | composite z-score [12] | composite z-score [13] | composite z-score [14] | z-score [15] | composite z-score (Lefty1) | composite z-score [16] | z-score [17]
CC(C)c1ccc(NN2C(C(O)c3ccc(B(O)O)cc3)C=CC3C(=O)N(c4ccccc4)C(=O)C32)cc1 (stereo not given) | 0.958 | -0.852 (inactive) | 0.216 | 0.0571 | 0.493 | 2.32 | 0.681 | 1.26 | -1.06 | 1.06 | 1.24 | 1.2 | 0.581 | 0.952 | 1.32 | -0.159 | -0.641 | 0.481 | 0.783 | -6.16 (inactive)
C=CCN1C(=O)[C@@]2(CC=C)N=C(c3ccc(OCCCO)cc3)O[C@H]2c2ccccc21 | 0.272 | 0.33 (inactive) | 0.323 | 0.189 | 0.614 | 3.3 | 1.05 | 1.3 | 1.33 | 1.05 | 2.12 | 1.2 | 0.743 | 0.576 | 1.49 | 1.76 | 2.66 | 1.17 | 0.503 | -9.06 (active)
C=CC[C@]1(C(=O)NCc2ccccc2)N=C(c2ccc(OCCCO)cc2)O[C@H]1c1ccccc1N=[N+]=[N-] | 0.897 | 1.39 (inactive) | 0.174 | 0.12 | 0.625 | 2.68 | 0.727 | 1.34 | -0.567 | 1.09 | 2.39 | 1.22 | 0.618 | 0.971 | 1.23 | -0.26 | 0.34 | 0.194 | 1.23 | -8.88 (active)
C=CCC(OC(C)=O)[C@@H]1[C@@H](N(Cc2ccc(-c3ccccc3)cc2)C(=O)c2cccc3ccccc23)c2cc(OCCCO)ccc2N1C(=O)c1ccc(-c2ccccc2)cc1 (stereo not given in full) | -0.0695 | 0.45 (inactive) | 0.0897 | -0.0783 | 0.175 | 1.17 | 0.674 | 0.316 | 0.111 | -0.249 | -0.722 | 0.521 | 0.0082 | 0.56 | 0.435 | -0.0136 | 1.68 | -0.111 | 0.556 | -0.52 (inactive)
O=C1C2C=CC(C(O)c3cc(C(F)(F)F)cc(C(F)(F)F)c3)N(n3cnnc3)C2C(=O)N1Cc1ccccc1 (stereo not given) | 0.184 | -0.0461 (inactive) | -0.0391 | 0.392 | 0.68 | 1.58 | -0.0088 | 0.824 | -1.04 | 0.516 | 0.955 | -0.269 | -0.176 | 0.889 | -0.192 | -0.794 | -1.57 | -0.264 | 1.05 | 1.46 (inactive)
CCCCCN1CC=CC23O[C@@H]4/C=C\CCC(C)OC(=O)C4[C@H]2C(=O)N(C(C)CO)[C@@H]3C1=O (stereo not given in full) | -0.671 | -0.275 (inactive) | -0.127 | -0.14 | 0.536 | -0.0346 | 0.169 | 0.579 | -0.388 | -0.211 | -0.361 | -0.575 | -0.521 | -0.925 | 0.274 | -0.556 | 0.157 | 0.696 | -0.721 | -0.078 (inactive)

Source: PubChem BioAssay
